22 compounds from PubChem BioAssay (EPA / NIEHS) can be followed below.

The source made the active and inactive calls. The calls were made as follows: active = hit-call score of the fitted dose curve at least 0.9, where 1 is the maximum; inactive = score below 0.9.

Settings in all cases: mRNA level, 48 h; actives raise or lower the signal
Read-out in one assay: CYP3A5 (gene 1577)
The assay can be described thus: LTEA_HepaRG_CYP3A5: Life Technologies and Expression Analysis (LTEA) Assay for CYP3A5 using HepaRG (AID 2283493). The method in brief: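 Human HepaRG hepatic cells receive 48 h chemical treatment at eight concentrations (half-log steps from 100 uM) in 0.5% DMSO. Expression of CYP3A5 is quantified by Fluidigm qRT-PCR and normalized to three reference genes.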

Read-out in assay [1]: Fatty Acid-Binding Protein 1 (FABP1), FABP1 (gene 2168)
In words: LTEA_HepaRG_FABP1: Life Technologies and Expression Analysis (LTEA) Assay for Fatty Acid-Binding Protein 1 (FABP1) using HepaRG (AID 2283494). The method in brief: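 FABP1 expression by TaqMan qRT-PCR, normalised to three housekeeping genes, in HepaRG cells after 48 h chemical treatment. Eight-point half-log series topping at 100 uM in 0.5% DMSO, duplicates; gain or loss fitted relative to vehicle.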

Read-out in assay [2]: Glutathione S-Transferase (GSTA2), GSTA2 (gene 2939)
In words: LTEA_HepaRG_GSTA2: Life Technologies and Expression Analysis (LTEA) Assay for Glutathione S-Transferase (GSTA2) using HepaRG (AID 2283497). The method in brief: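 GSTA2 transcript levels came from Fluidigm TaqMan qRT-PCR normalized to three housekeeping genes, fitted in both directions against DMSO. HepaRG cultures received chemicals for 48 h in serum-free induction medium (0.5% DMSO), 8 half-log concentrations up to 100 uM, duplicate.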

Read-out in assay [3]: Glutamate-cysteine ligase catalytic (GCLC), GCLC (gene 2729)
The assay can be described thus: LTEA_HepaRG_GCLC: Life Technologies and Expression Analysis (LTEA) Assay for Glutamate-cysteine ligase catalytic (GCLC) using HepaRG (AID 2283498). The procedure, abridged: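 Expression by TaqMan qRT-PCR, normalized to three housekeeping genes (ACTB, GAPDH, POLR2A), with up- or down-regulation fitted against DMSO. HepaRG cells dosed in duplicate for 48 h with 8 half-log concentrations up to 100 uM, vehicle 0.5% DMSO.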

Read-out in assay [4]: Glutamate-cysteine ligase regulatory (GCLM), GCLM (gene 2730)
The assay can be described thus: LTEA_HepaRG_GCLM: Life Technologies and Expression Analysis (LTEA) Assay for Glutamate-cysteine ligase regulatory (GCLM) using HepaRG (AID 2283500). The method in brief: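 Endpoint is GCLM transcript level by qRT-PCR, normalized to three housekeeping genes, after 48 h chemical exposure of human HepaRG cells (0.5% DMSO vehicle, top 100 uM, half-log dilutions). Fitting was bidirectional relative to DMSO.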

Read-out in assay [5]: Glutathione S-transferase M3 (GSTM3), GSTM3 (gene 2947)
In words: LTEA_HepaRG_GSTM3: Life Technologies and Expression Analysis (LTEA) Assay for Glutathione S-transferase M3 (GSTM3) using HepaRG (AID 2283501). The procedure, abridged:
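qRT-PCR read-out of GSTM3 transcript, normalized to three housekeeping genes, from human HepaRG cells after 48 h chemical exposure. Eight-point half-log series, top 100 uM, 0.5% DMSO vehicle; gain or loss fitted relative to DMSO baseline.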

Read-out in assay [6]: Heat shock 70 kDa protein 1 (HSPA1A), gene 3303
In words: LTEA_HepaRG_HSPA1A: Life Technologies and Expression Analysis (LTEA) Assay for Heat shock 70 kDa protein 1 (HSPA1A) using HepaRG (AID 2283502). The procedure, abridged:
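Cells were plated and cultured for 48 h, then switched to serum-free induction medium. Chemicals were added at eight half-log concentrations up to 100 uM for 48 h. RNA was then isolated and HSPA1A measured by qRT-PCR with bidirectional curve fitting against DMSO.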

Read-out in assay [7]: Cytochrome P450 4A22 (Homo sapiens) (UniProt Q5TCH4)
The assay can be described thus: LTEA_HepaRG_CYP4A22: Life Technologies and Expression Analysis (LTEA) Assay for Cytochrome P450 4A22 (CYP4A22) using HepaRG (AID 2283495). The method in brief: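 HepaRG, 48 h post-plating -> serum-free induction medium; dosed 48 h, duplicate, 8 conc. (100 uM top, half-log), 0.5% DMSO. Readout: CYP4A22 mRNA by qRT-PCR, ACTB/GAPDH/POLR2A normalization; gain/loss fit relative to DMSO.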

Read-out in assay [8]: Cytochrome P450 7A1 (Homo sapiens) (UniProt P22680)
The assay can be described thus: LTEA_HepaRG_CYP7A1: Life Technologies and Expression Analysis (LTEA) Assay for Cytochrome P450 7A1 (CYP7A1) using HepaRG (AID 2283496). The method in brief: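 HepaRG, 48 h exposure, 8-pt half-log series from 100 uM, 0.5% DMSO vehicle, duplicates. Readout: TaqMan qRT-PCR mRNA vs three housekeeping genes; bidirectional curve fit against DMSO baseline.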

Read-out in assay [9]: growth arrest and DNA damage 45 (GADD45G), GADD45G (gene 10912)
In words: LTEA_HepaRG_GADD45G: Life Technologies and Expression Analysis (LTEA) Assay for growth arrest and DNA damage 45 (GADD45G) using HepaRG (AID 2283499). The method in brief:
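HepaRG, 48 h exposure, top 100 uM, half-log 8-point series, 0.5% DMSO vehicle, duplicates. Readout: GADD45G transcript by qRT-PCR (Fluidigm array), housekeeping-normalised (ACTB/GAPDH/POLR2A). Bidirectional curve fit vs DMSO baseline.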

For orientation: AC50 means the concentration at which the activity in the assay is half-maximal.

On to `c1ccc2c(c1)-c1cccc3cccc-2c13`, for which the call (in the assay with CYP3A5 (gene 1577); in assay [2]; in assay [3]; in assay [4]; in assay [5]; in [6]) was inactive. Also, the AC50 in [1] is 50 µM (active).
On to `Cc1ccc(N)cc1`, for which the call (in the assay with CYP3A5 (gene 1577); in [1]; in assay [7]; in [8]; in assay [2]; in assay [3]) was inactive. Further, the call in [4], in assay [5] and in assay [6] was inactive.
Take `CN(C)[C@@H]1C(=O)C(C(N)=O)=C(O)[C@@]2(O)C(=O)C3=C(O)c4c(O)cccc4[C@@](C)(O)[C@H]3C[C@@H]12`: the call (with CYP3A5 (gene 1577); in assay [1]; in assay [7]; in assay [8]; in assay [2]; in assay [3]) was inactive. Moreover, the outcome in assay [4], in assay [5] and in [6] was inactive.
Turning to `C[C@]12C=CC3=C4CCC(=O)C=C4CC[C@H]3[C@@H]1CC[C@@H]2O`, the AC50 in assay [1] was 47.7 µM (active); in assay [4] it was 79 µM (active). Moreover, the outcome in assay [2], in assay [3], in assay [5] and in assay [6] was inactive.
Turning to `Clc1ccc(C(c2ccc(Cl)cc2)C(Cl)(Cl)Cl)cc1`, the half-maximal activity concentration (AC50) in [1] is 50 µM (active); in [7], 50 µM (active); in [6], 23.3 µM (active). The compound was called inactive in assay [8], in assay [2], in [3], in assay [4] and in [5].
`CC(C)(C)C(O)(CCc1ccc(Cl)cc1)Cn1cncn1` (centres undefined): the compound was classed as inactive (with CYP3A5 (gene 1577); in assay [3]; in assay [5]; in [6]). Further, the half-maximal activity concentration (AC50) was 11.5 µM (active) in assay [1]; 57 µM (active) in [7]; 50 µM (active) in assay [8]; 76.4 µM (active) in assay [2]; 50 µM (active) in assay [4].
With `Nc1cc(Cl)cc(C(=O)O)c1Cl`, the compound was classed as inactive (in the assay with CYP3A5 (gene 1577); in assay [1]; in [7]; in assay [8]; in [2]; in [3]). Moreover, the call in assay [4], in assay [5] and in [6] was inactive.
For `CCC[CH2][Sn]([Cl])([CH2]CCC)[CH2]CCC`, the AC50 with CYP3A5 (gene 1577) is 82.8 µM (active); in assay [1], 2.31 µM (active); in assay [2], 1.67 µM (active); in assay [3], 50 µM (active); in assay [6], 2.27 µM (active). Moreover, the result in assay [4] and in [5] was inactive.
For the compound `Nc1ccc(Cl)cc1N`, the AC50 in the assay with CYP3A5 (gene 1577) was 17.3 µM (active); in assay [1] it was 28.2 µM (active); in assay [7] it was 29.7 µM (active); in assay [8], 23.1 µM (active); in [2], 27.9 µM (active); in [3] it was 32.6 µM (active). The AC50 in assay [6] is 20.6 µM (active). For the same compound, the compound was classed as inactive in assay [4] and in assay [5].
In the case of `COP(=S)(OC)SCN1C(=O)c2ccccc2C1=O`, the outcome (with CYP3A5 (gene 1577); in assay [7]; in assay [8]; in [2]; in assay [3]; in assay [9]) was inactive. The call in assay [4], in assay [5] and in [6] was inactive.
Regarding `CN(C)C(=O)Nc1ccc(Cl)cc1`, the call (in the assay with CYP3A5 (gene 1577); in [1]; in assay [7]; in assay [8]; in assay [2]; in assay [3]) was inactive. The compound was classed as inactive in [4], in assay [5] and in [6].
`CCCCCCCCn1sccc1=O`: the figures for the AC50 (with CYP3A5 (gene 1577); in assay [7]; in assay [8]) were 83.1 µM (active), 78.9 µM (active) and 82.2 µM (active), respectively. In addition, the outcome in assay [1], in assay [2], in assay [3], in assay [4], in [5] and in assay [6] was inactive.
`Oc1ccc2ccc3cccc4ccc1c2c34`: the compound was called inactive (in the assay with CYP3A5 (gene 1577); in [1]; in assay [7]; in [2]; in assay [3]; in assay [4]). For the same compound, the outcome in assay [5] and in assay [6] was inactive. Besides, the AC50 in assay [8] is 50 µM (active).
For the compound `CCOc1cccc(C2(N3CCN(c4ccccc4)CC3)CCC(C)CC2)c1` (centres undefined), the compound was classed as inactive (with CYP3A5 (gene 1577); in assay [1]; in assay [7]; in assay [8]; in [2]; in [3]). Moreover, the compound was called inactive in [4], in [5] and in assay [6].
With `c1ccc(C2CO2)cc1` (centres undefined), the compound was called inactive (with CYP3A5 (gene 1577); in [1]; in assay [7]; in assay [8]; in assay [2]; in [3]). Further, the result in assay [4] and in [6] was inactive.
Take `CC(C)N(Cc1ccccc1)C(=O)C(C)(C)C`: the outcome (with CYP3A5 (gene 1577); in assay [7]; in assay [8]; in [2]; in [3]; in assay [4]) was inactive. The outcome in assay [5] and in [6] was inactive. Further, the AC50 in assay [1] was 8.19 µM (active).
On to `CN(C)c1ccc(C(=O)c2ccc(N(C)C)cc2)cc1`, for which the compound was called inactive (in the assay with CYP3A5 (gene 1577); in [8]; in assay [2]; in assay [3]; in [4]; in [5]). The compound was classed as inactive in [6]. Moreover, the AC50 in assay [1] and in assay [7] was 50 µM (active) each time.
Turning to `O=[N+]([O-])C(Br)(CO)CO`, the result (in the assay with CYP3A5 (gene 1577); in assay [1]; in [7]; in assay [8]; in [2]; in assay [3]) was inactive. The compound was classed as inactive in [4], in [5] and in assay [6].
For the compound `OCCCBr`, the outcome (in the assay with CYP3A5 (gene 1577); in assay [1]; in [7]; in [8]; in [2]; in [3]) was inactive. The outcome in [4], in assay [5] and in assay [6] was inactive.
For `CCOC(=O)[C@]1(c2ccccc2)Oc2ccccc2[C@@H]1N`, the outcome (in the assay with CYP3A5 (gene 1577); in assay [5]; in assay [6]) was inactive. For the same compound, the AC50 in assay [1] is 90.1 µM (active); in [7] it was 71.6 µM (active); in assay [8], 90.5 µM (active); in assay [2], 76.1 µM (active); in assay [3], 82.4 µM (active); in assay [4], 76.9 µM (active).
In the case of `O=C(O)C1C2CCC(O2)C1C(=O)O` (centres undefined), the outcome (in the assay with CYP3A5 (gene 1577); in assay [3]; in assay [4]; in assay [5]; in [6]) was inactive. The AC50 in assay [1] is 77.9 µM (active); in assay [7] it was 50 µM (active); in assay [8] it was 71.5 µM (active); in assay [2], 72.4 µM (active).
As to `O=[N+]([O-])c1ccc(Oc2ccc(Cl)cc2Cl)cc1`, the call (with CYP3A5 (gene 1577); in assay [1]; in assay [7]; in assay [8]; in [2]; in [5]) was inactive. Also, the result in assay [6] was inactive. Also, the results for the AC50 in assay [3] and in assay [4] were 27.1 µM (active) and 50 µM (active), respectively.
